Bioassay records as filed in PubChem BioAssay.
Hits are enriched below; roughly 1% of the tested compounds scored in any of these assays.
HUVEC tox TNFa = HUVEC cytotoxicity counter-screen, TNF alpha stimulated; HUVEC TNFalpha-stimulated, Hoechst cell count, imaging; AID 848; cell count reduction, % at 2 µM; 0.17% of 93,000 active;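 active means cell count reduction exceeding the screen mean by over 5 SD, scaled to untreated wells per plate, cut at about 78% in these data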;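 further: cells counted after 24 h of TNF alpha exposure following the 1 h pretreatment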
cytoskel mod = modifiers of cytoskeleton assembly | HUVEC TNFa F-actin phalloidin imaging, high content | inhibition, % at 2 µM | 0.18% of 91,000 active;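 active means inhibition above the batch mean plus 3 SD and confirmed as a hit by visual image inspection, cut at about 30% in these data, passing the limit was not always enough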
VCAM1 TNFa inh = reduces TNF alpha induced VCAM1 expression in HUVEC. HUVEC TNFa-induced VCAM-1 immunofluorescence, high-content imaging. 0.48% of 95,000 active. inhibition, % at 2 µM. AID 802;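 active means inhibition above the batch mean plus 3 SD, with images confirmed as a hit by eye, cut at about 37% in these data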
E-sel TNF inh = TNF alpha driven E-selectin expression inhibition | 0.71% of 120,000 active | HUVEC TNFa-induced E-selectin immunofluorescence, high content | AID 1246 | inhibition, % at 2 µM;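 active means inhibition above the batch mean plus 3 SD, and confirmed as a hit on visual image review, cut at about 43% in these data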
Each line names hits and unclear results; the compound was inactive in the other large screens.

N#CC1=C(N)Oc2c(ccc3ccccc23)C1c1cccs1 (stereo unspecified)	VCAM1 TNFa inh 79.6
CCCNC(=O)C1CCN(S(=O)(=O)c2c(C)noc2/C=C\c2ccc(OC)cc2)CC1	E-sel TNF inh 76.2
CN(C(=S)Nc1ccccc1)c1ccccc1	none (no result: HUVEC tox TNFa, cytoskel mod, VCAM1 TNFa inh)
Cc1onc(-c2ccccc2)c1C(=O)n1nnc2ccccc21	none
COc1ccc(NC(=O)N2CCn3c2nc2ccccc23)cc1	VCAM1 TNFa inh 58.0
CCOC(=O)c1ccc(NC(=S)NCCc2ccccc2)cc1	none (no result: HUVEC tox TNFa)
O=C1c2cccc(OCC(=O)N3CCCc4ccccc43)c2CCN1Cc1ccc(Br)cc1	E-sel TNF inh 81.1 (no result: HUVEC tox TNFa, cytoskel mod, VCAM1 TNFa inh)
COc1ccc2c(c1)C1CC(C)(NC(=O)C1S(=O)(=O)c1ccc(F)cc1)O2 (stereo unspecified)	E-sel TNF inh 76.5 (no result: HUVEC tox TNFa, cytoskel mod, VCAM1 TNFa inh)
COc1ccc(C2C(C(=O)Nc3cccnc3)=C(C)Nc3nc(-c4cccs4)nn32)cc1 (stereo unspecified)	E-sel TNF inh 100
CCOc1ccc(OCC)c(NC(=O)CN2CCN(c3cccc(C)c3)CC2)c1	E-sel TNF inh 95 (no result: HUVEC tox TNFa, cytoskel mod, VCAM1 TNFa inh)
CCN1CCC2(CC1)C(C#N)=C(N)Oc1c2sc2nc(C)cc(C)c12	VCAM1 TNFa inh 84.5
CCCn1c(=O)[nH]c(=O)c2c1nc(-c1ccccc1)n2CCN1CCOCC1	none
Cc1ccc(-n2c([O-])nc(-[n+]3ccccc3)c2C=O)cc1	cytoskel mod 37.0 (no result: E-sel TNF inh)
N#CC1=C(N)Oc2cc(O)ccc2C1c1cccs1 (stereo unspecified)	none
CC(/C=N/NC(=O)c1cc(-c2ccc(Cl)cc2)nc2ccccc12)=C\c1ccco1	VCAM1 TNFa inh 80.3
CC(C)OCCCNC(=O)c1cccs1	none
COc1cccc(NC(=O)CSC2=C(C#N)C(c3ccco3)C3=C(CCCC3=O)N2)c1 (stereo unspecified)	none (no result: E-sel TNF inh)
COc1ccc(N2CC(C(=O)OCC(=O)NCc3ccccc3)CC2=O)cc1 (stereo unspecified)	none
Cc1ccc(C(=O)N/C(=C\c2ccc(Cl)cc2)C(=O)NCC2CCCO2)cc1 (stereo unspecified)	none (no result: HUVEC tox TNFa, cytoskel mod, VCAM1 TNFa inh)
COc1ccccc1C(=O)NC(CCSC)C(=O)OCC(=O)NC(=O)NCc1ccco1 (stereo unspecified)	E-sel TNF inh 97 (no result: HUVEC tox TNFa, cytoskel mod, VCAM1 TNFa inh)
COC(=O)c1ccc(COc2ccc(-c3nn[nH]n3)cc2)cc1	none
CCn1c(SCC(=O)Nc2ccc(C(=O)OC)cc2)nnc1-c1cccs1	VCAM1 TNFa inh 55
CCC(=O)NCc1nc2ccccc2n1Cc1ccccc1F	E-sel TNF inh 65.3
O=C(NCCO)C(c1ccccc1)c1ccccc1	HUVEC tox TNFa 89.9, VCAM1 TNFa inh 91.2 (no result: E-sel TNF inh)
COc1cccc(NC(=S)NN=C2CCCCCC2)c1	none (no result: HUVEC tox TNFa, cytoskel mod, VCAM1 TNFa inh)
COc1ccc(C(=O)NCc2ccc3c(c2)OCO3)cc1S(=O)(=O)NCc1ccc(Cl)cc1	none (no result: HUVEC tox TNFa, cytoskel mod, VCAM1 TNFa inh)
COC(=O)N/N=C/c1ccc(-c2cc(Cl)ccc2Cl)o1	none (no result: HUVEC tox TNFa, cytoskel mod, VCAM1 TNFa inh)
Cn1c(Cc2ccccc2)nnc1SCC(=O)c1ccc(Br)s1	none
CCCCNC(=O)C1CC(c2cccc([N+](=O)[O-])c2)=NO1 (stereo unspecified)	none
C=CCn1c(SCC(=O)NCc2ccccc2)nnc1-c1ccccc1O	E-sel TNF inh 40
CCNC(=O)CN(c1ccc(CC)cc1)S(C)(=O)=O	none
CC1(C)N([O-])C2=C(c3ccccc3C2=O)[N+](=O)C1(C)C	none
N#CCc1nc2c3c4c(sc3ncn2n1)CCCC4	VCAM1 TNFa inh 60
COc1cccc(-n2nc(C#N)c(Cl)cc2=O)c1	E-sel TNF inh 98 (no result: HUVEC tox TNFa, cytoskel mod, VCAM1 TNFa inh)
CCC(C)NS(=O)(=O)c1ccc(OCC(=O)NCc2ccco2)cc1 (stereo unspecified)	none
CC(C)c1c(O)cc(-c2ccncc2)n(-c2ccc(Cl)cc2)c1=O	E-sel TNF inh 68.5 (no result: HUVEC tox TNFa, cytoskel mod, VCAM1 TNFa inh)
Cc1nc([N+](=O)[O-])c(Br)n1CC(=O)c1ccccc1	none (no result: cytoskel mod)
COc1ccc(C2=Nn3c(nnc3-c3ccncc3)SC2)cc1OC	none
C=CCn1c(CSCc2ccc(C)cc2)nnc1SCC(=O)NCc1ccccc1	none
CCn1cnc2scc(-c3ccccc3)c2c1=O	none
COC(=O)c1cnc(SCc2ccc(C)cc2)n1C	E-sel TNF inh 69.0 (no result: HUVEC tox TNFa, cytoskel mod, VCAM1 TNFa inh)
CCC(C)(C)NC(=O)CN(C(=O)c1snc(C(N)=O)c1N)c1ccc(OC)c(OC)c1	E-sel TNF inh 76
O=C(NC(C(=O)c1ccccc1)N1CCOCC1)c1ccccc1 (stereo unspecified)	E-sel TNF inh 99.8 (no result: HUVEC tox TNFa, cytoskel mod, VCAM1 TNFa inh)
O=C1c2cccc3c([N+](=O)[O-])ccc(c23)C(=O)N1c1nccs1	VCAM1 TNFa inh 75.8
CCN(CC)S(=O)(=O)c1ccc(NC(=O)CCC2CCCCC2)cc1	none
Cn1cccc1/C=N/n1c(-c2ccccc2)n[nH]c1=S	none
CCCNC(=O)CSc1nnc(C)s1	none
OC(c1ccc2c(c1)OCO2)c1nccc2ccccc12 (stereo unspecified)	E-sel TNF inh 71.5
CC(/C=N/NC(=O)CN1CCN(Cc2ccc(Cl)cc2)CC1)=C\c1ccco1	none (no result: HUVEC tox TNFa, cytoskel mod, VCAM1 TNFa inh)
CCOC(=O)c1ccc(NC(=S)NCC(O)c2ccccc2)cc1 (stereo unspecified)	E-sel TNF inh 73 (no result: HUVEC tox TNFa)
COc1ccc2c(c1)C(C)=CC(C)(C)N2S(=O)(=O)c1ccc(C)cc1	none (no result: HUVEC tox TNFa, cytoskel mod, VCAM1 TNFa inh)
COc1ccc(-c2cnnn2-c2ccc(N)cc2)cc1OC	none
Nc1cccc(-n2nncc2-c2ccc(Cl)cc2)c1	E-sel TNF inh 65.1
CCOC(=O)c1nnn(-c2ccc(OC)cc2)c1N	none
O=C(Cc1ccccc1)NC(=S)Nc1ccc2oc(-c3ccccc3)nc2c1	none (no result: HUVEC tox TNFa, cytoskel mod, VCAM1 TNFa inh)
CCn1c(SCC(=O)NCC2CCCO2)nc2c(c1=O)SC(C)C2 (stereo unspecified)	E-sel TNF inh 92 (no result: HUVEC tox TNFa, cytoskel mod, VCAM1 TNFa inh)
CCCS(=O)c1nc(C)cc(C)c1S(C)(=O)=O (stereo unspecified)	none (no result: HUVEC tox TNFa, cytoskel mod, VCAM1 TNFa inh)
CCOC(=O)c1ccc(-n2ccnc2)c(NC(=O)c2ccc(Cl)cc2)c1	E-sel TNF inh 62.2 (no result: HUVEC tox TNFa, cytoskel mod, VCAM1 TNFa inh)
CCOC(=O)c1cnc(-n2nc(C)cc2C)nc1NCc1ccccc1	VCAM1 TNFa inh 92 (no result: E-sel TNF inh)
CCOC(=O)c1c(C)[nH]c(C(=O)OCCOc2ccccc2C)c1C	E-sel TNF inh 67.2 (no result: HUVEC tox TNFa, cytoskel mod, VCAM1 TNFa inh)
CC1=CC(C)(C)N(S(=O)(=O)c2ccc(C)cc2)c2cc(C)ccc21	VCAM1 TNFa inh 38.2
CCn1ccnc1C(O)c1cccc(OC)c1 (stereo unspecified)	cytoskel mod 63.6
COc1ccc(S(=O)(=O)NC(CC(=O)NCc2ccco2)C(C)C)cc1 (stereo unspecified)	HUVEC tox TNFa 100, cytoskel mod inconclusive, VCAM1 TNFa inh inconclusive (no result: E-sel TNF inh)
Cc1ccc(NC(=O)CSc2nc3ccccc3c3nc(CCc4c(C)n[nH]c4C)nn23)cc1F	E-sel TNF inh 82.3
O=C1C(=O)c2ccc(-c3ccccc3)cc2-c2ccccc21	VCAM1 TNFa inh 63.8
Cc1ccc(C(C)n2cc(C(=O)NCCN3CCN(C)CC3)nn2)cc1 (stereo unspecified)	E-sel TNF inh 71.2
CCCN(CCC)C(=S)NC(=O)c1ccc(-c2ccccc2)cc1	none
OCCCCNc1cccc2ccccc12	VCAM1 TNFa inh 43.3 (no result: E-sel TNF inh)
COc1ccc(C2C(C#N)=C(SCC(=O)Nc3ccc(C)cc3)NC3=C2C(=O)CC(C)(C)C3)cc1 (stereo unspecified)	E-sel TNF inh 65.7
CC1CCCN(c2ccc([N+](=O)[O-])cc2C(=O)c2ccccc2)C1 (stereo unspecified)	none (no result: HUVEC tox TNFa, cytoskel mod, VCAM1 TNFa inh)
